Measurements from PubChem BioAssay (NCI).
The panel holds about 83,000 compounds, 20% with a hit somewhere; the sample as a whole holds those more often.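 Activity criterion: percent growth below 10, measured after cells in 96-well plates were exposed to a single compound concentration for 48 hours.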 The source made the active and inactive calls.

Key:
Test in all cases: NCI-60 one-dose screen, 48 h (100 = growth as untreated, 0 = no growth, -100 = all killed)
Conditions in all cases: 10 µM unless noted
[1] = tested on: HCT-15 colon
[2] = tested on: HT29 colon
[3] = tested on: SNB-75 CNS
[4] = tested on: SNB-19 CNS
[5] = tested on: U251 CNS
[6] = tested on: PC-3 prostate
[7] = tested on: SK-MEL-5 melanoma
[8] = tested on: UACC-62 melanoma
[9] = tested on: LOX IMVI melanoma
[10] = tested on: SK-MEL-28 melanoma
[11] = tested on: SK-MEL-2 melanoma
[12] = tested on: EKVX NSCLC
[13] = tested on: SN12C renal
[14] = tested on: UO-31 renal
[15] = tested on: TK-10 renal
[16] = tested on: ACHN renal
[17] = tested on: CAKI-1 renal
[18] = tested on: A498 renal
[19] = tested on: CCRF-CEM leukemia
[20] = tested on: MOLT-4 leukemia

Measured: growth

CC/C=C(\C)C(CCC)(CN=O)C(=O)OCC (stereo not given)
inactive: [1] 99.6% | [2] 106% | [3] 81.9% | [4] 105% | [5] 99.3% | [6] 98.3% | [7] 111% | [8] 110% | [9] 99.7% | [10] 116% | [11] 106% | [12] 112% | [13] 108% | [14] 90.4% | [15] 103% | [16] 110% | [17] 104% | [18] 114% | [19] 101% | [20] 90.1%

COc1ncc(-c2ccc3nccc(C#CCCCCC(=O)O)c3c2)cc1NS(=O)(=O)c1ccc(F)cc1F
inactive: [1] 27.7% | [2] 16.1% | [4] 31.1% | [5] 31.6% | [6] 19.8% | [7] 10.3% | [9] 28.2% | [11] 31.3% | [12] 22% | [13] 40.8% | [14] 12.5% | [16] 32% | [17] 14.1% | [19] 24.4% | [20] 29%
active: [3] -12.5% | [8] -12.6% | [10] 7.69% | [15] 3.96% | [18] -34.5%

CCOC(=O)c1nn(C2CCCCO2)c2ccc(NC(=O)Cn3nnc4ccccc43)cc12 (stereo not given)
inactive: [1] 95.9% | [2] 115% | [3] 78.6% | [4] 86.5% | [5] 96.4% | [6] 110% | [7] 99.1% | [8] 99.9% | [9] 96.5% | [10] 106% | [11] 113% | [12] 98.1% | [13] 97.6% | [14] 82.6% | [15] 117% | [16] 98.6% | [17] 97.6% | [18] 85.8% | [19] 117% | [20] 95.9%

CC[C@]12C=CCN3CC[C@@]4(c5ccc(OC)cc5N(C)[C@H]4[C@@](O)(C(=O)OC)[C@@H]1OC(=O)CCC(=O)O[C@H]1CC[C@H]4[C@@H]5CCC6=CC(=O)CC[C@@H]6[C@H]5CC[C@]14C)[C@@H]32
inactive: [1] 14.5% [100 µM] | [4] 21.7% [100 µM] | [5] 10.8% [100 µM] | [6] 11.3% [100 µM] | [12] 16.1% [100 µM] | [15] 12.4% [100 µM]
active: [2] -21.8% [100 µM] | [3] -27.2% [100 µM] | [7] -95.3% [100 µM] | [8] -53.8% [100 µM] | [9] -29.5% [100 µM] | [10] -7.77% [100 µM] | [11] -79.8% [100 µM] | [13] 7.65% [100 µM] | [14] -7.86% [100 µM] | [16] -0.641% [100 µM] | [17] 6.42% [100 µM] | [18] -15.8% [100 µM] | [19] 5.61% [100 µM] | [20] -6.15% [100 µM]

CC(C)=CC/C=C(/C)[C@H]1CC[C@]2(C)[C@@H]1CC[C@@H]1[C@@]3(C)CCCNC(C)(C)[C@@H]3CC[C@]12C
active: [1] -53.6% [100 µM] | [2] -64.7% [100 µM] | [3] -84.4% [100 µM] | [4] -63.1% [100 µM] | [5] -63.3% [100 µM] | [6] -65% [100 µM] | [7] -71.2% [100 µM] | [8] -95.2% [100 µM] | [9] -46% [100 µM] | [10] -87.1% [100 µM] | [11] -70% [100 µM] | [12] -71.2% [100 µM] | [13] -85.2% [100 µM] | [14] -82.1% [100 µM] | [15] -67% [100 µM] | [16] -77% [100 µM] | [17] -79.9% [100 µM] | [18] -88.6% [100 µM] | [19] -15.7% [100 µM] | [20] -25.6% [100 µM]

O=C(NCc1ccccc1)C(Cl)Cl
inactive: [1] 98.2% | [2] 99.2% | [3] 102% | [4] 96.7% | [5] 99.4% | [6] 101% | [7] 101% | [8] 93.1% | [9] 101% | [10] 96.1% | [11] 96.2% | [12] 95.4% | [13] 104% | [14] 91.5% | [15] 90.2% | [16] 104% | [17] 96.5% | [18] 94.4% | [19] 103% | [20] 101%

C=C(CN=[N+]=[N-])[C@@H]1CC[C@]2(C)[C@H](CC[C@@H]3[C@H]4[C@H]5OC(=O)[C@@]4(CCC5(C)C)CC[C@]32C)[C@@]1(C)CCC#N
inactive: [1] 87.6% [100 µM] | [2] 61.7% [100 µM] | [3] 89.6% [100 µM] | [4] 90.5% [100 µM] | [5] 79.6% [100 µM] | [6] 45.3% [100 µM] | [7] 41.5% [100 µM] | [8] 57.7% [100 µM] | [9] 69.3% [100 µM] | [10] 98.4% [100 µM] | [11] 83.4% [100 µM] | [12] 90.6% [100 µM] | [13] 76.2% [100 µM] | [14] 80.2% [100 µM] | [15] 105% [100 µM] | [16] 93.9% [100 µM] | [17] 53.5% [100 µM] | [18] 85.2% [100 µM] | [19] 74.6% [100 µM] | [20] 58% [100 µM]

O=C(O)c1cn(C2CC2)c2cc(N3CCN(Cc4c(O)ccc5ccccc45)CC3)c(F)cc2c1=O
inactive: [4] 83.1% | [5] 37.5% | [6] 36.1% | [7] 58.4% | [8] 38.8% | [9] 37.1% | [10] 27.8% | [11] 73.8% | [12] 60.4% | [13] 30.3% | [14] 40.1% | [15] 61.4% | [16] 53.9% | [19] 67.7% | [20] 31.6%
active: [1] 5.61% | [2] -46.7% | [3] -20.8% | [17] 4.12% | [18] -16.6%

C=CCCCCOc1ccccc1-c1cnc(OCCCCC=C)n1C
inactive: [1] 52.2% | [2] 18.1% | [3] 81.9% | [4] 91.1% | [5] 68.6% | [6] 73.5% | [7] 83.7% | [8] 55.7% | [9] 69.1% | [10] 73.4% | [11] 46.1% | [12] 85.2% | [13] 91.1% | [14] 69.3% | [15] 75% | [16] 84.5% | [17] 54.9% | [18] 51.1% | [19] 80.9% | [20] 91.4%

O=C1CN(Cc2ccc(C(=O)NO)cc2)C(=O)[C@@H](Cc2ccccc2)N1
inactive: [1] 104% | [2] 113% | [3] 85.9% | [4] 98.5% | [5] 92.4% | [6] 97.9% | [7] 107% | [8] 99.2% | [9] 111% | [10] 105% | [11] 112% | [12] 98.9% | [13] 102% | [14] 92.9% | [15] 106% | [16] 103% | [17] 94.1% | [18] 94.7% | [19] 105% | [20] 101%

CCOc1ccc(/C=C(\C#N)c2cc3ccccc3[nH]2)cc1
inactive: [1] 28.8% | [2] 13.8% | [3] 67.1% | [4] 80.2% | [5] 41.7% | [6] 68.2% | [7] 72.2% | [8] 43.9% | [9] 46.4% | [10] 69.7% | [11] 36.1% | [12] 72.5% | [13] 62.7% | [14] 69.5% | [15] 79.3% | [16] 81.8% | [17] 40.3% | [18] 56.9% | [19] 63.4% | [20] 31.2%

CC(C)c1ccc(C(=O)Nc2nc3ccc(O)cc3s2)cc1
inactive: [2] 30.4% | [3] 63.7% | [4] 53.8% | [5] 58.4% | [6] 42.4% | [8] 10.8% | [10] 26.5% | [11] 78% | [12] 37.4% | [13] 39.4% | [14] 22.1% | [15] 70.3% | [16] 21.3% | [18] 38% | [19] 29.2% | [20] 13.5%
active: [1] 7.82% | [7] -6.4% | [9] -25.9% | [17] -5.74%

CCn1cc(-c2ccnc(NCCNS(=O)(=O)c3ccc(Br)cc3)c2)c(-c2cccc(OC)c2)n1
inactive: [1] 69.2% | [2] 56.5% | [3] 81.7% | [4] 83.2% | [5] 58.8% | [6] 41.7% | [7] 64% | [8] 71% | [9] 94.2% | [10] 100% | [11] 90.8% | [12] 77% | [13] 77% | [14] 45.6% | [15] 83.2% | [16] 82.6% | [17] 66.1% | [18] 66.2% | [19] 43.2% | [20] 34.8%

O=C(Nc1cccc2ccccc12)c1cc2ccccc2cc1O
active: [5] 8.21% | [6] 2.08% | [7] -57.3% | [13] 7.28% | [14] -19.2% | [16] 1.41% | [17] -40% | [18] -13.8%
inactive: [1] 19.1% | [2] 68.9% | [3] 12.8% | [4] 22.9% | [8] 17.4% | [9] 13.7% | [10] 45.7% | [11] 20.9% | [12] 15% | [15] 34.4% | [19] 17.1% | [20] 21.4%

COc1ccc(NC(=O)Nc2ccc(-c3cccnc3)cc2N2CCC(CO)CC2)cc1
inactive: [1] 43.7% | [3] 51.3% | [4] 49.3% | [5] 33% | [6] 83.7% | [8] 68.7% | [9] 71.9% | [10] 18.7% | [11] 73.6% | [12] 60% | [13] 70.9% | [14] 97.8% | [15] 47.1% | [16] 97.3% | [17] 64.1% | [19] 95.4% | [20] 93.2%
active: [2] 9.77% | [7] -38.3% | [18] 9.13%
